# Measured values: ChEMBL document CHEMBL2218924, “A broad activity screen in support of a chemogenomic map for kinase signalling research and drug discovery” (Biochem J, 2013)
# Assays:
# [1] = target: T1, Tyrosine-protein kinase Tec (Homo sapiens) (UniProt P42680); details: at 1 µM
# T1 sequence (whole entry): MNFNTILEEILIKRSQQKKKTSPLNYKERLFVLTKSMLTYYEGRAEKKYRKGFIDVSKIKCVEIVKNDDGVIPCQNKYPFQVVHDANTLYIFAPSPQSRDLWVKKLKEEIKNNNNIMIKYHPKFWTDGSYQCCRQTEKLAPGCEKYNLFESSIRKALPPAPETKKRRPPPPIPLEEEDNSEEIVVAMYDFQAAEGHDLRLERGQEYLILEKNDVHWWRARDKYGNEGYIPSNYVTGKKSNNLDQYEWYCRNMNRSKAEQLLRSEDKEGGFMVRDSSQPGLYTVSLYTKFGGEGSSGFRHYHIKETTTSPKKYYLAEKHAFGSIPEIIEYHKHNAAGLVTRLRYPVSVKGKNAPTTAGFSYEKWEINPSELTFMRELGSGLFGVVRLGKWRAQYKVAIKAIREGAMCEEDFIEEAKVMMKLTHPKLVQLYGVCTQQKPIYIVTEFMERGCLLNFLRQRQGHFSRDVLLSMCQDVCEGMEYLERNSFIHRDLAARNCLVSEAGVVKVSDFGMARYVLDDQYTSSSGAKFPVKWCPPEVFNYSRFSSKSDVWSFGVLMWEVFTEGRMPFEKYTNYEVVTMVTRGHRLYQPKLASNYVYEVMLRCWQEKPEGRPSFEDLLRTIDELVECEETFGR
# [2] = target: T1, Tyrosine-protein kinase Tec (Homo sapiens); details: at 10 µM
# [3] = target: High affinity nerve growth factor receptor (Homo sapiens) (UniProt P04629); details: at 1 µM
# [4] = target: High affinity nerve growth factor receptor (Homo sapiens) (UniProt P04629); details: at 10 µM
# [5] = target: T2, Tyrosine-protein kinase TXK (Homo sapiens) (UniProt P42681); details: at 1 µM
# T2 sequence (whole entry): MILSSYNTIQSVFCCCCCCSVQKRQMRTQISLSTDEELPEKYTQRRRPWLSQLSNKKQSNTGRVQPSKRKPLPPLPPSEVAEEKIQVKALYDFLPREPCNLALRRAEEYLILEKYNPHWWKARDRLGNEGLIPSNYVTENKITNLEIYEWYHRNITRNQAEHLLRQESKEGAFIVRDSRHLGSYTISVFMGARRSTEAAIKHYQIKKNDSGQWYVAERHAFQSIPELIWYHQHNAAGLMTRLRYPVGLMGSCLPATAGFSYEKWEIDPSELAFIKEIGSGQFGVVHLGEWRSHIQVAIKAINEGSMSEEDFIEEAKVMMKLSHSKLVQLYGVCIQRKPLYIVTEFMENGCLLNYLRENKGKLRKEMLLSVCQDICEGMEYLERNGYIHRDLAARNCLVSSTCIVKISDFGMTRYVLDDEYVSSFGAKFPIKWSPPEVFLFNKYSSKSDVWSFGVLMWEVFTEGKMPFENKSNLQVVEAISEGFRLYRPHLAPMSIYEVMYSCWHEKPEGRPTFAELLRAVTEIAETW
# [6] = target: T2, Tyrosine-protein kinase TXK (Homo sapiens); details: at 10 µM
# [7] = target: T3, Testis-specific serine/threonine-protein kinase 2 (Homo sapiens) (UniProt Q96PF2); details: at 10 µM
# T3 sequence (whole entry): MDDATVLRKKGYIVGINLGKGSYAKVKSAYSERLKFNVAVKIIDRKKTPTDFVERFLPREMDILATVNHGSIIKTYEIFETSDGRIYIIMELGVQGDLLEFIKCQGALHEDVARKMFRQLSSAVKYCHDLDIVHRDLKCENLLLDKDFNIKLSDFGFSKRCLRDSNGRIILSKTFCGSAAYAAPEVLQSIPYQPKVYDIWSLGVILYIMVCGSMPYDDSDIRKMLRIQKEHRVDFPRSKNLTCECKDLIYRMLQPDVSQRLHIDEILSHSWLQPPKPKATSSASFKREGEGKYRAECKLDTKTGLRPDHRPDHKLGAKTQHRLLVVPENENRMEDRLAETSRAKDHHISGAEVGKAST
# [8] = target: BDNF/NT-3 growth factors receptor (Homo sapiens) (UniProt Q16620); details: at 1 µM
# [9] = target: BDNF/NT-3 growth factors receptor (Homo sapiens) (UniProt Q16620); details: at 10 µM
# [10] = target: Serine/threonine-protein kinase WNK2 (Homo sapiens) (UniProt Q9Y3S1); details: at 1 µM;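 note: residual WNK2 kinase activity expressed as percent of uninhibited control, assayed in MOPS buffer at pH 7.0 containing EDTA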
# [11] = target: Angiopoietin-1 receptor (Homo sapiens) (UniProt Q02763); details: at 1 µM
# [12] = target: Angiopoietin-1 receptor (Homo sapiens) (UniProt Q02763); details: at 10 µM
# [13] = target: T4, Serine/threonine-protein kinase ULK2 (Homo sapiens) (UniProt Q8IYT8); details: at 1 µM
# T4 sequence (whole entry): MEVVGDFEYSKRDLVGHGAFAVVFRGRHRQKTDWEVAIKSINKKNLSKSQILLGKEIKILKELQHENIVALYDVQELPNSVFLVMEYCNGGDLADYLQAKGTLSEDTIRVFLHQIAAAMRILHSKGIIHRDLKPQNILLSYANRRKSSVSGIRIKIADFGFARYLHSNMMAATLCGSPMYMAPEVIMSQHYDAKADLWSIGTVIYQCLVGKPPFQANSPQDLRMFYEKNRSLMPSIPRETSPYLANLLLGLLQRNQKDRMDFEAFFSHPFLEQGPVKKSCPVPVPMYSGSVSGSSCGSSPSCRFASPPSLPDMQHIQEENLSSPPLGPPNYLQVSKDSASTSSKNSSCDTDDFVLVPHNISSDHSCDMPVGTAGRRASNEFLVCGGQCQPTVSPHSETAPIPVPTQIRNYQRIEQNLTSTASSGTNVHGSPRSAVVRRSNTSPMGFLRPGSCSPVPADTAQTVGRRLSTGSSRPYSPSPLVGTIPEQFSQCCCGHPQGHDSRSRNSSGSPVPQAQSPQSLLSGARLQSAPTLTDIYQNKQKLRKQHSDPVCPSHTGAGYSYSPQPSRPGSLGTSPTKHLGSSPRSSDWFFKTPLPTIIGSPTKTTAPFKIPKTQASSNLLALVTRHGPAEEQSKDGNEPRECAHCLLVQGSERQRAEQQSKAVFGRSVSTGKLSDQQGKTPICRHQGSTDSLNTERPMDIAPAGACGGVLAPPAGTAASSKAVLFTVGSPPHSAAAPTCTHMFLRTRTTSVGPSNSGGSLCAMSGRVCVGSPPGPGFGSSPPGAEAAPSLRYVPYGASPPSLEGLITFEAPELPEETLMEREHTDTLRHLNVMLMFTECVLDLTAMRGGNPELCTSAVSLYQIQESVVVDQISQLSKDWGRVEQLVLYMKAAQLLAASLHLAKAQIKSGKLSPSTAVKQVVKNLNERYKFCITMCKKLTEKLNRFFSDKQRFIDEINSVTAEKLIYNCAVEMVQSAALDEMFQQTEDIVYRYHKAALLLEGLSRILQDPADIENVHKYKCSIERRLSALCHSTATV
# [14] = target: T4, Serine/threonine-protein kinase ULK2 (Homo sapiens); details: at 10 µM
# [15] = target: T5, Serine/threonine-protein kinase ULK3 (Homo sapiens) (UniProt Q6PHR2); details: at 1 µM
# T5 sequence (whole entry): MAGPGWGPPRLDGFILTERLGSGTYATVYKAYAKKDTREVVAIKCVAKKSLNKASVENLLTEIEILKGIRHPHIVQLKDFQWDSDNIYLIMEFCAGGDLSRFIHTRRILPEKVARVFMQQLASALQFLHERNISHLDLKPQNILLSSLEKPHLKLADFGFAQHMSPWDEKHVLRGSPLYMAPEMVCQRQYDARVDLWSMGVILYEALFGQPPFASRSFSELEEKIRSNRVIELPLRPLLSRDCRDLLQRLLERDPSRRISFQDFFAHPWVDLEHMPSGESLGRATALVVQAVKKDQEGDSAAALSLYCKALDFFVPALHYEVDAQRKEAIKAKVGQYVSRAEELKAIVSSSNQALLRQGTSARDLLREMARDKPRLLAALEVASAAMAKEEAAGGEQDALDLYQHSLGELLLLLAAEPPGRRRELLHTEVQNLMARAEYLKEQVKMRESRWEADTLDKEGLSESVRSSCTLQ
# [16] = target: T5, Serine/threonine-protein kinase ULK3 (Homo sapiens); details: at 10 µM
# [17] = target: Serine/threonine-protein kinase VRK2 (Homo sapiens) (UniProt Q86Y07); details: at 1 µM
# [18] = target: Serine/threonine-protein kinase VRK2 (Homo sapiens) (UniProt Q86Y07); details: at 10 µM
# [19] = target: T6, Testis-specific serine/threonine-protein kinase 1 (Homo sapiens) (UniProt Q9BXA7); details: at 10 µM
# T6 sequence (whole entry): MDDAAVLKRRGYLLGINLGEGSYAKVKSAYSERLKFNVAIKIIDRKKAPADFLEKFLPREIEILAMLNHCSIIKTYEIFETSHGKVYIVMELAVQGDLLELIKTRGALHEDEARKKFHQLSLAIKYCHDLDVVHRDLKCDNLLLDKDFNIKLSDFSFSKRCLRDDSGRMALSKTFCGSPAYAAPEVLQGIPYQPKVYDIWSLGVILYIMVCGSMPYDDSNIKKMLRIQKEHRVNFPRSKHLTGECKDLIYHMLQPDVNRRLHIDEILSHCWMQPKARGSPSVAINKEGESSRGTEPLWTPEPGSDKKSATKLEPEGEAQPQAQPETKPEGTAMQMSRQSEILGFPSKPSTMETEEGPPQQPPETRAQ
# Chain of Serine/threonine-protein kinase WNK2 (Homo sapiens) (Q9Y3S1 whole entry): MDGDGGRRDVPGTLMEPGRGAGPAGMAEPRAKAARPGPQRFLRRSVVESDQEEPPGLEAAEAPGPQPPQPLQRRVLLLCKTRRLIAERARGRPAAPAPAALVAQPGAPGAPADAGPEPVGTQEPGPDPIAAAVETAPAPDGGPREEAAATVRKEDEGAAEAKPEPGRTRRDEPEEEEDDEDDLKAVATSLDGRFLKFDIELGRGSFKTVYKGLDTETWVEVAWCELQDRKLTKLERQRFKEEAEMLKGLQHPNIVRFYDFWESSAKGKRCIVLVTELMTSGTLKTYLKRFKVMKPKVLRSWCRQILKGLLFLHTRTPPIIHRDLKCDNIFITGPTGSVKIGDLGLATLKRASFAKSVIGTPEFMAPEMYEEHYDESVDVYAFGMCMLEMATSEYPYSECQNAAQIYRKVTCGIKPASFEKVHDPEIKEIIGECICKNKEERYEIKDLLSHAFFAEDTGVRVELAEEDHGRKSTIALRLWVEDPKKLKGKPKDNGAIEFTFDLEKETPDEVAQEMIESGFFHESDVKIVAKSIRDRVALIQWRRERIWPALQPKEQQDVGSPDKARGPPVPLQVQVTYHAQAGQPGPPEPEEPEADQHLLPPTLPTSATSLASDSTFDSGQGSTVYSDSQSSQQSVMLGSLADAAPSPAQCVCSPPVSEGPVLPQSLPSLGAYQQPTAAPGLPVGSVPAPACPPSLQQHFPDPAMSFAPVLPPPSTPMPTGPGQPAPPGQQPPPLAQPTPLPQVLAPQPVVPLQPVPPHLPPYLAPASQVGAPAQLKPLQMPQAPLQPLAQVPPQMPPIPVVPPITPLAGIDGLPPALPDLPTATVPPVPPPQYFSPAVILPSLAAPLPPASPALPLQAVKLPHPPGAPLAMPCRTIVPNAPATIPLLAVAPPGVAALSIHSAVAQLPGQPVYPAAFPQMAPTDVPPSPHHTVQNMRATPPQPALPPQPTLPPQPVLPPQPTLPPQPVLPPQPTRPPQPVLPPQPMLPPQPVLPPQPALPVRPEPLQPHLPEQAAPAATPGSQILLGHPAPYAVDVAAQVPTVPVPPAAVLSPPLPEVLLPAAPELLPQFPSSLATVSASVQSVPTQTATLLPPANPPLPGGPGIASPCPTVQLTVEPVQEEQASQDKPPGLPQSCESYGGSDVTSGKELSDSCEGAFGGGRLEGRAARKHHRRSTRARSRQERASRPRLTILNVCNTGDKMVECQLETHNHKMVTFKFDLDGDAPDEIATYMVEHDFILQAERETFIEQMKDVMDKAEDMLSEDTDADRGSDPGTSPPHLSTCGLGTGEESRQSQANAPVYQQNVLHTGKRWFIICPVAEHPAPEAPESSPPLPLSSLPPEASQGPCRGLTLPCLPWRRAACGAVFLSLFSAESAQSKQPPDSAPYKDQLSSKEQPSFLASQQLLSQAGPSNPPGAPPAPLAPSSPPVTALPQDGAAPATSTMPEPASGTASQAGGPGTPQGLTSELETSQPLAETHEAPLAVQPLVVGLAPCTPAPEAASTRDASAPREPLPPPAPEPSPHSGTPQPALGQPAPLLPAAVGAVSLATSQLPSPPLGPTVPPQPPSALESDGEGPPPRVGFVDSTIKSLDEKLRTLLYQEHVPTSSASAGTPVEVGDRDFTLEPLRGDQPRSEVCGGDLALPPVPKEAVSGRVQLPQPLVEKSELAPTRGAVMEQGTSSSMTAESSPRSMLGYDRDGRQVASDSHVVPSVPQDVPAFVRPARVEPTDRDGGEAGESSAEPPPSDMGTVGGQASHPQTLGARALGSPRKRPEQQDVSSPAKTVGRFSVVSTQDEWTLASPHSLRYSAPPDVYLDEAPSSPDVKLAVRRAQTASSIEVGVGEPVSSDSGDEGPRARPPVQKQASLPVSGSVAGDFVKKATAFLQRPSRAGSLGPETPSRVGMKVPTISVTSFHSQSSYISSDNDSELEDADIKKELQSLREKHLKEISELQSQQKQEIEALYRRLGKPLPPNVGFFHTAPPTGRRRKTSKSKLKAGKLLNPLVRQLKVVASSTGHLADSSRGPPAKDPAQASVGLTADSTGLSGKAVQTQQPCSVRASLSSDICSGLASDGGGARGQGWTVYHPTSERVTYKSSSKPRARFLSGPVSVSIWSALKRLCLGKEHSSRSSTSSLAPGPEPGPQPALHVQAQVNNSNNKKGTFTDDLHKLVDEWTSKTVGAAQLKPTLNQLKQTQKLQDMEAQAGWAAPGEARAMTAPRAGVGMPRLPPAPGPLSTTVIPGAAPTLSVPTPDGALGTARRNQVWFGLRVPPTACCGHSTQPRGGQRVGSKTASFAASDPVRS
# Chain of BDNF/NT-3 growth factors receptor (Homo sapiens) (Q16620 32-822 limits assumed): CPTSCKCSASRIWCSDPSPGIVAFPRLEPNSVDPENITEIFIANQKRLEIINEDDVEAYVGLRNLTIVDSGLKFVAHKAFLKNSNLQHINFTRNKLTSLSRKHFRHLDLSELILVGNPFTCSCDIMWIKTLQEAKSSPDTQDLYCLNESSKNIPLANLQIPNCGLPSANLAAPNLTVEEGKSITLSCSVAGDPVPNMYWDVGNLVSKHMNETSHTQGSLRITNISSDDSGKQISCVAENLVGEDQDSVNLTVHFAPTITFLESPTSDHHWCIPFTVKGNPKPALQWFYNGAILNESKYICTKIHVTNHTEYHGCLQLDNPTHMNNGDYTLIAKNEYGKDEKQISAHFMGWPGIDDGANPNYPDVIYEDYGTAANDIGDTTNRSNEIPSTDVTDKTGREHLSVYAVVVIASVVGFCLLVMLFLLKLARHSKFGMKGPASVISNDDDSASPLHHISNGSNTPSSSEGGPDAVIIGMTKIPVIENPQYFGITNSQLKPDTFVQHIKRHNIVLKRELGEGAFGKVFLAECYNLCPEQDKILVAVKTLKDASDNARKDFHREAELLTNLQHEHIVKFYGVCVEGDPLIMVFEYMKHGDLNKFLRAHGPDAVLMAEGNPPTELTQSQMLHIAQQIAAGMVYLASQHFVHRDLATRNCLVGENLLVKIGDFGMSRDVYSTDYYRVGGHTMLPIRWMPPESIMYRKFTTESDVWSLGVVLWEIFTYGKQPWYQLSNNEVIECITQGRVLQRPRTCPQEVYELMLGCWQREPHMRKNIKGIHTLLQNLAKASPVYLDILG
# Chain of High affinity nerve growth factor receptor (Homo sapiens) (P04629 33-796 limits assumed): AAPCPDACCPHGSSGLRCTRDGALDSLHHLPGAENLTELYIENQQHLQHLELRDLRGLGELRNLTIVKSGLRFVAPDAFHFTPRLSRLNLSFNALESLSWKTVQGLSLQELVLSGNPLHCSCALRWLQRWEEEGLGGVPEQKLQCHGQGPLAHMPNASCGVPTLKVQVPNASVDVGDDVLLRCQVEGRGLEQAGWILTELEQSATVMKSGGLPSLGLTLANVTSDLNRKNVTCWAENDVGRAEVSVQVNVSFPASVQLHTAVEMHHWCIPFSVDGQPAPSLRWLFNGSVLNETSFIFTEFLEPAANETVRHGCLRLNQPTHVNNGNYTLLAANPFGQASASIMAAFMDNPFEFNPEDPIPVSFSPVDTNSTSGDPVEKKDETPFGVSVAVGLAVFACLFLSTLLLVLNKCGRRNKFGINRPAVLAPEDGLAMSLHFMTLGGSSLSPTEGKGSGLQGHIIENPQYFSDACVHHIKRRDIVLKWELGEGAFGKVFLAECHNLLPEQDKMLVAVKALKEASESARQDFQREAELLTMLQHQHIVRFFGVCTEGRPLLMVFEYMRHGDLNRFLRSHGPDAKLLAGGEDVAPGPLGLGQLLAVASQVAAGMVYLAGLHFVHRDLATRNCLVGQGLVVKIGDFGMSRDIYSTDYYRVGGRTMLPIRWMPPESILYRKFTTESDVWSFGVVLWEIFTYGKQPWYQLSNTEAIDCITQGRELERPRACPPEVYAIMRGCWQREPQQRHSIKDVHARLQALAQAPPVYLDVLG
# Chain of Angiopoietin-1 receptor (Homo sapiens) (Q02763 whole entry): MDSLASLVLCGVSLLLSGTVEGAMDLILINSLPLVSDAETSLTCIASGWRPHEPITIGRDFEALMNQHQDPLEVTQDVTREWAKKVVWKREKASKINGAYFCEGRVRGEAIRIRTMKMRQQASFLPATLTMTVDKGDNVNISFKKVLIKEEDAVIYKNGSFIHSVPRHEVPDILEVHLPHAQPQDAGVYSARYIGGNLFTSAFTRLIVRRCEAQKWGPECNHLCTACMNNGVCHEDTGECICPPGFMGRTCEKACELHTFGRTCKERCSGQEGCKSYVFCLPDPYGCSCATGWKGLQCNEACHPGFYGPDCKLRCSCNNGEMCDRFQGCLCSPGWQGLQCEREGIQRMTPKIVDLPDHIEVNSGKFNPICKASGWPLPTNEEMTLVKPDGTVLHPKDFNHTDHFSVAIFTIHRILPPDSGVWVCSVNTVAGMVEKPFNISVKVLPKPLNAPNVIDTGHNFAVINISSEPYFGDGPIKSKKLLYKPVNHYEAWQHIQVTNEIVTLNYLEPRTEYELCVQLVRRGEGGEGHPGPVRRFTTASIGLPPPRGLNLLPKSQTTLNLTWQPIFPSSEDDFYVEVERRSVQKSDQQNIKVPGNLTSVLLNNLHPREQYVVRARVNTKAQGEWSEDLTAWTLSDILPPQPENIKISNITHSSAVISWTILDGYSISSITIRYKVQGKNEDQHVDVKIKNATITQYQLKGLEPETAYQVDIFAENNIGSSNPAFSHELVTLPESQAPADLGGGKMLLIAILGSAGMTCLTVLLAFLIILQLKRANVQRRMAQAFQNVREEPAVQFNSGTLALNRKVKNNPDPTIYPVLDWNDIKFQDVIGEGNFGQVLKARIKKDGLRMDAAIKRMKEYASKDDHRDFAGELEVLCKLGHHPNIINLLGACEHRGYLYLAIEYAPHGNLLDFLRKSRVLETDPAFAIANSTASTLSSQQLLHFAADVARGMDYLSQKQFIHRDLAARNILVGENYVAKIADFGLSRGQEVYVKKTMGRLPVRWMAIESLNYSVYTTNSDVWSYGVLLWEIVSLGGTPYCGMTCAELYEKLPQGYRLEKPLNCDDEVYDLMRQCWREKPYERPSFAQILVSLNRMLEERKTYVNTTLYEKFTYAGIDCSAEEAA
smiles,measurement,setting,value
N#Cc1c(NC(=O)c2cccc3ccccc23)sc2c1CCCC2,residual activity,[1],94%
same,residual activity,[2],69%
same,residual activity,[3],81%
same,residual activity,[4],87%
same,residual activity,[5],90%
same,residual activity,[6],80%
N#C/C(=C1/Nc2ccccc2S1)c1ccnc(NCCc2cccnc2)n1,residual activity,[7],68%
same,residual activity,[1],79%
same,residual activity,[2],17%
same,residual activity,[3],56%
same,residual activity,[4],11%
same,residual activity,[8],76%
same,residual activity,[9],44%
same,residual activity,[10],63% (inactive)
O=C1NC(=O)c2c1c1c3ccccc3[nH]c1n1cncc21,residual activity,[7],85%
same,residual activity,[1],70%
same,residual activity,[2],65%
same,residual activity,[11],98%
same,residual activity,[12],79%
same,residual activity,[3],21%
same,residual activity,[4],9%
same,residual activity,[8],48%
same,residual activity,[9],20%
same,residual activity,[5],71%
same,residual activity,[6],79%
same,residual activity,[13],103%
same,residual activity,[14],86%
same,residual activity,[15],80%
same,residual activity,[16],70%
same,residual activity,[17],93% (inactive)
same,residual activity,[18],91%
same,residual activity,[10],82% (inactive)
Fc1ccc(-c2nc3n(c2-c2ccncc2)CCS3)cc1,residual activity,[7],86%
same,residual activity,[11],128%
same,residual activity,[12],124%
same,residual activity,[4],88%
same,residual activity,[5],93%
same,residual activity,[18],80%
O=C1Cc2c([nH]c3ccc([N+](=O)[O-])cc23)-c2ccccc2N1,residual activity,[1],79%
same,residual activity,[2],72%
same,residual activity,[3],72%
same,residual activity,[4],63%
same,residual activity,[5],49%
same,residual activity,[6],39%
same,residual activity,[13],49%
same,residual activity,[14],45%
same,residual activity,[15],75%
same,residual activity,[16],53%
N#C/C(=C\c1ccc(O)c(O)c1)C(=O)NCc1ccccc1,residual activity,[11],89%
same,residual activity,[12],71%
same,residual activity,[3],64%
same,residual activity,[4],-1%
same,residual activity,[9],102%
same,residual activity,[6],86%
same,residual activity,[14],85%
same,residual activity,[16],86%
Cc1cc(C)c(/C=C2\C(=O)Nc3ccccc32)[nH]1,residual activity,[19],75%
same,residual activity,[1],100%
same,residual activity,[11],74%
same,residual activity,[12],82%
same,residual activity,[3],1%
same,residual activity,[4],0%
same,residual activity,[8],40%
same,residual activity,[9],-7%
same,residual activity,[5],103%
same,residual activity,[17],98% (inactive)
same,residual activity,[18],68%
Oc1cccc(-c2nc(N3CCOCC3)c3oc4ncccc4c3n2)c1,residual activity,[7],74%
same,residual activity,[11],80%
same,residual activity,[12],59%
same,residual activity,[3],93%
same,residual activity,[4],118%
same,residual activity,[5],93%
same,residual activity,[6],92%
same,residual activity,[14],81%
same,residual activity,[16],92%
same,residual activity,[18],89%
O=c1cc(N2CCOCC2)oc2c(-c3ccccc3)cccc12,residual activity,[7],68%
same,residual activity,[11],71%
same,residual activity,[12],64%
same,residual activity,[3],79%
same,residual activity,[4],71%
same,residual activity,[6],69%
CCN1/C(=C/C(C)=O)Sc2ccc(OC)cc21,residual activity,[7],75%
same,residual activity,[5],81%
same,residual activity,[6],77%
same,residual activity,[10],76% (inactive)
CN([C@@H](Cc1ccc(OS(=O)(=O)c2cccc3cnccc23)cc1)C(=O)N1CCN(c2ccccc2)CC1)S(=O)(=O)c1cccc2cnccc12,residual activity,[12],72%
same,residual activity,[8],79%
same,residual activity,[9],50%
O=c1c(-c2ccc(F)cc2)c(-c2ccncc2)[nH]n1-c1ccc(Cl)cc1,residual activity,[19],78%
same,residual activity,[12],75%
same,residual activity,[14],102%
same,residual activity,[17],100% (inactive)
same,residual activity,[18],99%
